Reference: the supplement of paper PMC10849652
Targets with a hit are over-represented here; the source holds about 7,900 in all. About 0.6% of all pairs of compound and target were hits.

Experiments:
Experiment in all cases: log2 fold change, soluble protein after heating vs DMSO (PISA); higher = thermal stabilisation; K562 cells, 10 uM, 30 min; active = over 0.2 and 3.5 SD of the protein, either way, in both replicates (recomputed)
[1] = compound: CC[C@@H]1C(=O)N(C)c2cnc(Nc3ccc(C(=O)NC4CCN(C)CC4)cc3OC)nc2N1C1CCCC1
Summary of the method: (§1)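 K562 cells at 2×10^6 cells/mL were exposed to 10 μM compound for 30 min, then aliquots were heated for 3 min across 48°C-58°C, pooled, and extracted in PBS containing 0.5% NP-40 at 4°C. The supernatant after 21,000xg for 90 min was taken as soluble protein and measured by TMTpro 16plex LC-MS/MS with channel sums equalised. Thermal stability is reported relative to control samples, with values from duplicates. Fold changes are given on a log2 scale.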

[2] = compound: CC[C@@H]1C(=O)N(C)c2cnc(Nc3ccc(C(=O)N[C@H]4CC[C@H](N5CCN(CC6CC6)CC5)CC4)cc3OC)nc2N1C(C)C [volasertib]
Summary of the method: as §1

[3] = compound: CC[C@H](C)N1C=C(C2=C(C=C(C=C21)C3=CN=C(C=C3)N4CCNCC4)C(=O)NCC5=C(C=C(NC5=O)C)C)C
Summary of the method: as §1

[4] = compound: CC[C@H](C)[C@@H](C(=O)N[C@@H]([C@@H](C)O)C(=O)N[C@@H](CC(C)C)C(=O)[C@]1(CO1)C)NC(=O)[C@H]([C@@H](C)CC)N(C)C(=O)C [epoxomicin]
Summary of the method: as §1

[5] = compound: CCn1c(C(=O)N(C2CC2)C2CC2)cc2c3c(ncn3C)c(Nc3cc(C)n(C)n3)nc21
Summary of the method: as §1

[6] = compound: CCn1cc(-c2ccnc3[nH]c(-c4cccc(CN(C)C)c4)cc23)c(-c2ccc(NC(=O)N(C)C)cc2)n1
Summary of the method: as §1

[7] = compound: CN(C)CC(=O)Nc1ccc2[nH]c(=O)c3ccccc3c2c1
Summary of the method: as §1

[8] = compound: CN(CCOC1=CC=C(C=C1)C[C@H]2C(=O)NC(=O)S2)C3=CC=CC=N3 (racemic) [rosiglitazone]
Summary of the method: as §1

[9] = compound: CN1C2=C(C3=C1C(=O)N(N=C3)CC4=CC(=CC=C4)N)SC(=C2)S(=O)C
Summary of the method: as §1

[10] = compound: CN1CCC(CNc2ccc3ncc(-c4cccc(OC(F)(F)F)c4)n3n2)CC1
Summary of the method: as §1

Measured: log2 fold change

BZW1 isoform 3 (UniProt Q7L1Q6)
inactive: [1] -0.273 | [3] 0.114 | [4] 0.019 | [5] -0.128 | [6] -0.041 | [7] 0.104 | [8] 0.063 | [9] 0.068 | [10] -0.33
active: [2] -0.82

ASB6 (UniProt Q9NWX5)
Chain of UniProt Q9NWX5 (Q9NWX5 whole entry, looked up): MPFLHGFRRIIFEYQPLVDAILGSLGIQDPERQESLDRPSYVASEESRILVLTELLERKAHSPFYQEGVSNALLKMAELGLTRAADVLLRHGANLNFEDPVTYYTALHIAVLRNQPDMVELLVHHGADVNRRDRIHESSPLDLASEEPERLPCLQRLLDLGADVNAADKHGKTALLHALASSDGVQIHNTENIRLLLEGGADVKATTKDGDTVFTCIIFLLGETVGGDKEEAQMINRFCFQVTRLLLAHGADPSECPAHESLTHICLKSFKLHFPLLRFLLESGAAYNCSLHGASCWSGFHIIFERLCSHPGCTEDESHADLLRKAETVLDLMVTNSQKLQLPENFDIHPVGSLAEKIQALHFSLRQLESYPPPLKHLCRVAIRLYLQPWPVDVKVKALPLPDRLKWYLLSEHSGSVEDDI
inactive: [1] 0.047 | [2] -0.321 | [3] 0.028 | [4] -0.094 | [5] -0.016 | [6] -0.076 | [7] 0.041 | [8] 0.067 | [10] -0.083

ACOX3 (UniProt O15254)
inactive: [1] -0.346 | [2] 0.028 | [3] -0.069 | [4] -0.113 | [5] 0.011 | [7] -0.129 | [8] 0.044

APH1A (UniProt Q96BI3)
inactive: [1] -0.023 | [2] 0.031 | [3] 0.004 | [5] -0.019 | [6] 0.026 | [7] 0.19 | [8] -0.183 | [9] 0.034 | [10] 0.03

AKT1 (UniProt P31749)
inactive: [1] 0 | [2] -0.503 | [3] 0.068 | [4] 0.158 | [5] -0.119 | [6] -0.08 | [7] 0.133 | [8] 0.257 | [9] 0.107 | [10] 0.222

AARSD1 (UniProt Q9BTE6)
inactive: [1] -0.042 | [2] -0.227 | [3] -0.121 | [5] -0.046 | [8] 0.085 | [9] 0.283

ARHGAP4 isoform 2 (UniProt P98171)
active: [9] 0.757
inactive: [1] -0.044 | [2] -0.112 | [3] 0.048 | [5] -0.048 | [7] 0.036 | [8] 0.293

ATF1 (UniProt P18846)
inactive: [1] 0 | [2] 0.109 | [3] -0.065 | [4] 0.17 | [5] 0.005 | [6] 0.035 | [7] 0.002 | [8] -0.104 | [10] -0.002

ABITRAM (UniProt Q9NX38)
inactive: [1] 0.033 | [2] -0.11 | [3] 0.088 | [4] 0.055 | [6] 0.137 | [7] 0.051 | [8] 0.139 | [9] -0.034 | [10] -0.093

BRIP1 (UniProt Q9BX63)
inactive: [1] -0.067 | [2] 0.008 | [3] -0.004 | [4] -0.008 | [5] -0.16 | [6] -0.122 | [7] -0.068 | [8] 0.044 | [9] 0.041 | [10] -0.084

AAR2 (UniProt Q9Y312)
inactive: [1] -0.032 | [2] -0.016 | [3] -0.03 | [4] 0.037 | [5] -0.038 | [6] 0.106 | [7] -0.001 | [8] 0 | [9] -0.087 | [10] -0.096

AFG1L (UniProt Q8WV93)
inactive: [1] 0.047 | [2] -0.223 | [3] 0.207 | [4] 0.035 | [5] 0.017 | [7] 0.063 | [8] 0.021 | [9] -0.122

AMD1 (UniProt P17707)
Chain of UniProt P17707 (P17707 whole entry, looked up): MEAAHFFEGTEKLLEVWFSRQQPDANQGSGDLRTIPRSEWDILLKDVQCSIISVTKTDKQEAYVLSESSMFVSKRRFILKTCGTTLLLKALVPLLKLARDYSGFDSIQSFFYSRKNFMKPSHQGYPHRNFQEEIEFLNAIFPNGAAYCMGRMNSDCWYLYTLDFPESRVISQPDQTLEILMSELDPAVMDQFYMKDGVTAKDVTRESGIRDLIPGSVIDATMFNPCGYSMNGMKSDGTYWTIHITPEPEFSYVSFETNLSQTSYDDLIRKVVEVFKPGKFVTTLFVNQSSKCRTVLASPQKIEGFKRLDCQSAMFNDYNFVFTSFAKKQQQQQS
inactive: [1] 0.061 | [2] -0.098 | [3] 0.099 | [4] 0.057 | [5] -0.073 | [6] -0.033 | [7] -0.101 | [8] 0.089 | [10] -0.091

ATG9A (UniProt Q7Z3C6)
inactive: [1] -0.019 | [3] 0.027 | [4] -0.007 | [5] 0.002 | [6] -0.06 | [7] 0.018 | [8] 0.008 | [9] 0.058 | [10] -0.118
active: [2] -0.326

ATIC (UniProt P31939)
Chain of UniProt P31939 (P31939 whole entry, looked up): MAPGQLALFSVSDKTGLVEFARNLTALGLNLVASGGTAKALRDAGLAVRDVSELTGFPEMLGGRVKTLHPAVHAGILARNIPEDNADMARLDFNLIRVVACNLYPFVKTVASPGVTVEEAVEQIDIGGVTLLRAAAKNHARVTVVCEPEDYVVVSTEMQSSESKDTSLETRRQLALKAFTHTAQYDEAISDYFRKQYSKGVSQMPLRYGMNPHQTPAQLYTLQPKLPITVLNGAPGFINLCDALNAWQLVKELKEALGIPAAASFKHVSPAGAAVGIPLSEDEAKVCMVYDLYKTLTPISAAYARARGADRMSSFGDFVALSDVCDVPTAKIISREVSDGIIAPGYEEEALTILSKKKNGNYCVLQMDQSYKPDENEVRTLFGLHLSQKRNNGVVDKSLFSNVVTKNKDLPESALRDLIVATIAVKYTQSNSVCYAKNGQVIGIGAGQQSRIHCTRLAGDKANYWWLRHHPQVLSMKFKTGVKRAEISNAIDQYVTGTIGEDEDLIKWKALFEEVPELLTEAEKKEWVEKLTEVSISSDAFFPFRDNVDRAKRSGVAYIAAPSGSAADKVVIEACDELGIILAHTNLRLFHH
inactive: [1] -0.032 | [2] 0.021 | [3] 0.029 | [4] 0.04 | [5] -0.011 | [6] -0.016 | [7] 0.023 | [8] -0.012 | [9] -0.123 | [10] 0.029

AP4S1 (UniProt Q9Y587)
Chain of UniProt Q9Y587 (Q9Y587 whole entry, looked up): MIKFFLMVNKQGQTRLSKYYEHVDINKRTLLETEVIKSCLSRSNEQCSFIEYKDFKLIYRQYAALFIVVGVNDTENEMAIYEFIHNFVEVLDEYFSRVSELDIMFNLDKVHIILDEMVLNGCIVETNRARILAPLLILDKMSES
inactive: [1] -0.117 | [2] -0.321 | [3] 0.059 | [4] -0.006 | [5] -0.056 | [7] 0.027 | [8] 0.024 | [9] 0.078

AGAP3 isoform 4 (UniProt Q96P47)
inactive: [1] 0.154 | [2] -0.038 | [3] 0.105 | [4] 0.034 | [5] 0.019 | [8] 0.162

ALDH18A1 (UniProt P54886)
Chain of UniProt P54886 (P54886 whole entry, looked up): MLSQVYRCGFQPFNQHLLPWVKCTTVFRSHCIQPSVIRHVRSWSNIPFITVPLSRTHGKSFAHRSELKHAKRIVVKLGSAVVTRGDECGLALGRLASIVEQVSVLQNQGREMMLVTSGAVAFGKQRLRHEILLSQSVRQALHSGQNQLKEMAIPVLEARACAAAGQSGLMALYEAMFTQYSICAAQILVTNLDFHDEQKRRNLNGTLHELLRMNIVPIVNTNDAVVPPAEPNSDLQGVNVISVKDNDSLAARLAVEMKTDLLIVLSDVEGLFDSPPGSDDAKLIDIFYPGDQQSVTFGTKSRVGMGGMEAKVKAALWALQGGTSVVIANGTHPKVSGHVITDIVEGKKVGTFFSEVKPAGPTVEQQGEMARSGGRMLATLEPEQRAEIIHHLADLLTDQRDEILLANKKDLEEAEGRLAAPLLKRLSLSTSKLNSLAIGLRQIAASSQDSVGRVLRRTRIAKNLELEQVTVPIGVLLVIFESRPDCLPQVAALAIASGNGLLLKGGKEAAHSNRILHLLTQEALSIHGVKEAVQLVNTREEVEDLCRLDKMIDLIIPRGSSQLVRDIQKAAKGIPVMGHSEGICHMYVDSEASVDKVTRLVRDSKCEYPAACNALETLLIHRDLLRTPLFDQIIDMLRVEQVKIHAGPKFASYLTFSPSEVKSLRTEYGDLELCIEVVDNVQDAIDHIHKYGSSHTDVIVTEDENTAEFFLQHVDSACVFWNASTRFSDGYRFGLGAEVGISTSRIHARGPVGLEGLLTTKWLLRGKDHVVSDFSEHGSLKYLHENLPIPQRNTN
inactive: [1] -0.418 | [3] 0.092 | [4] 0.1 | [5] -0.117 | [6] -0.208 | [7] 0.041 | [8] 0.148 | [9] 0.054 | [10] -0.054
active: [2] -0.713

ACAP2 (UniProt Q15057)
inactive: [1] -0.034 | [2] -0.192 | [3] 0.066 | [4] -0.002 | [5] -0.007 | [6] -0.015 | [7] 0.065 | [8] 0.023 | [9] -0.004 | [10] 0.063

ATRN (UniProt O75882)
inactive: [1] 0.029 | [2] -0.094 | [3] -0.019 | [4] 0.063 | [5] -0.1 | [6] 0.004 | [7] -0.01 | [8] -0.096 | [9] 0.095 | [10] 0.121

ATXN3 isoform 1 (UniProt P54252)
active: [2] -0.401
inactive: [1] -0.371 | [3] 0.099 | [5] 0.011 | [6] -0.016 | [7] -0.083 | [8] -0.039 | [10] -0.015

APOH (UniProt P02749)
inactive: [1] -0.397 | [2] -0.443 | [3] -0.167 | [5] -0.171 | [6] 0.078 | [7] -0.141 | [8] -0.048 | [9] 0.48 | [10] 0.077

APPL1 (UniProt Q9UKG1)
Chain of UniProt Q9UKG1 (Q9UKG1 whole entry, looked up): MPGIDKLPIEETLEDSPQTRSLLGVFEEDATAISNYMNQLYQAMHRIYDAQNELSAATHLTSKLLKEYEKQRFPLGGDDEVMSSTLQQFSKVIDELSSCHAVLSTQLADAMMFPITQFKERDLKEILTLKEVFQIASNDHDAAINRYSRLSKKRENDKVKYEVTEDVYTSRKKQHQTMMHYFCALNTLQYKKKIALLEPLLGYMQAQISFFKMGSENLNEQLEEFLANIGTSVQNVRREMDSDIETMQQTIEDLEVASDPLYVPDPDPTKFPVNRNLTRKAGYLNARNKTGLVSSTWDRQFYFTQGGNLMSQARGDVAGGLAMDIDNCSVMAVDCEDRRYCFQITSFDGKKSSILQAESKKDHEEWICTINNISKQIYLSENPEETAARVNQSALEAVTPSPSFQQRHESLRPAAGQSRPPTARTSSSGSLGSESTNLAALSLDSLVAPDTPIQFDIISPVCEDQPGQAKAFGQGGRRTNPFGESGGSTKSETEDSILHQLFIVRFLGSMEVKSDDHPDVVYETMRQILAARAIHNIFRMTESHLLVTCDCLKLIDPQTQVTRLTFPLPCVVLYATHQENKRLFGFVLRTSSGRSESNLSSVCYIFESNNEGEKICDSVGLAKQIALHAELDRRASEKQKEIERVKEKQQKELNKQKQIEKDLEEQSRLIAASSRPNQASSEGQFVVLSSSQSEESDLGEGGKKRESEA
active: [2] -0.317
inactive: [1] -0.149 | [3] 0.058 | [4] -0.044 | [5] 0.038 | [6] -0.021 | [7] 0.02 | [8] 0.044 | [9] -0.113 | [10] -0.065

APAF1 (UniProt O14727)
inactive: [1] -0.123 | [2] -0.076 | [3] 0.187 | [4] -0.045 | [5] -0.231 | [6] -0.009 | [7] 0.037 | [9] 0.148 | [10] -0.088

BRD8 (UniProt Q9H0E9)
Chain of UniProt Q9H0E9 (Q9H0E9 whole entry, looked up): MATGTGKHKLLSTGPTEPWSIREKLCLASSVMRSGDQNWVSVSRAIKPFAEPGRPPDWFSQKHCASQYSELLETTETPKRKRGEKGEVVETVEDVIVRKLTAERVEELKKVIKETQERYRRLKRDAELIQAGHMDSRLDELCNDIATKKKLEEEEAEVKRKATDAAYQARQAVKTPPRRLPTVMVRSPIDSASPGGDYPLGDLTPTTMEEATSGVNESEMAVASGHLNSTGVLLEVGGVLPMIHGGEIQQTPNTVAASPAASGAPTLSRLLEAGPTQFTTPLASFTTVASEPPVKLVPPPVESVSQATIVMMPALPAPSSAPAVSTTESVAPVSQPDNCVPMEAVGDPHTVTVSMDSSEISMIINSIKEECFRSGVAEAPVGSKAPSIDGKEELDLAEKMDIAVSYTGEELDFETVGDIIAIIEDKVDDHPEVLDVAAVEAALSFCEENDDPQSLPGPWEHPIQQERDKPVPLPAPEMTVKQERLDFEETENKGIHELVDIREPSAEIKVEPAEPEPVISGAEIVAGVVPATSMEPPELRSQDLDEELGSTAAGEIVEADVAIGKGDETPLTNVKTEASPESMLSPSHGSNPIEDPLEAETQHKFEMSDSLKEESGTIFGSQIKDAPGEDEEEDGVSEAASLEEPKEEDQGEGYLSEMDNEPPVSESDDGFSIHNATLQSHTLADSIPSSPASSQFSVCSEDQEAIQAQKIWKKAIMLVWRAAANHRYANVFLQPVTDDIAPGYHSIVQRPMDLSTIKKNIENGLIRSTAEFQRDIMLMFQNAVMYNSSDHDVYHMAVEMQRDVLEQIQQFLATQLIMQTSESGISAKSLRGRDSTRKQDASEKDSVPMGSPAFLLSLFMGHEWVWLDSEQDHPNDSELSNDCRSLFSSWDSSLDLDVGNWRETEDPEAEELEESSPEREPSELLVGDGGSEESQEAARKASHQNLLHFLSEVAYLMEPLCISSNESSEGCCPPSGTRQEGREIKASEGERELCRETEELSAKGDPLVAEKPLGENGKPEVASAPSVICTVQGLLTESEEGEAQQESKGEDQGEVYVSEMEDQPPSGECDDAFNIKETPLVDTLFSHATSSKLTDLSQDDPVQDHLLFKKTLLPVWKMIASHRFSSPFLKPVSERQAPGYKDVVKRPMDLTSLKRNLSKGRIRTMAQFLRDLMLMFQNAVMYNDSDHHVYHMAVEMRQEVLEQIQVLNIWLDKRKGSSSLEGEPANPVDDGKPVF
inactive: [1] 0.038 | [2] -0.044 | [3] -0.013 | [4] 0.039 | [5] 0.035 | [6] 0.043 | [7] -0.044 | [8] 0.003 | [9] 0.025 | [10] -0.063

AP2A2 isoform 2 (UniProt O94973)
inactive: [1] 0.026 | [2] -0.021 | [3] 0 | [4] 0.048 | [5] 0.01 | [6] -0.012 | [7] 0 | [8] 0.012 | [9] 0.008 | [10] 0.089

ARL2BP (UniProt Q9Y2Y0)
active: [2] -0.682
inactive: [1] -0.222 | [3] 0.023 | [4] -0.008 | [5] -0.022 | [6] -0.048 | [7] 0.032 | [8] 0.019 | [9] -0.062 | [10] -0.183

APOBEC3G (UniProt Q9HC16)
Chain of UniProt Q9HC16 (Q9HC16 whole entry, looked up): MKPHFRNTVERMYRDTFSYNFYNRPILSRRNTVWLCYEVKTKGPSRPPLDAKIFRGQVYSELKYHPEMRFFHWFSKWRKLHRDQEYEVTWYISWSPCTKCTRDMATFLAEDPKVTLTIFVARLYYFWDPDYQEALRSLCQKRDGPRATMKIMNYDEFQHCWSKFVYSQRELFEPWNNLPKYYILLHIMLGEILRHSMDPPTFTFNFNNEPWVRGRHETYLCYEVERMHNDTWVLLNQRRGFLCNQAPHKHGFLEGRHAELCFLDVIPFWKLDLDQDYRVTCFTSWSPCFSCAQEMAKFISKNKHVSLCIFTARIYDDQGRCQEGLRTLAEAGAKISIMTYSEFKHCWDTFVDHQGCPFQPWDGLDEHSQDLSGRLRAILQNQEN
inactive: [1] 0.267 | [2] -0.008 | [3] 0.051 | [4] -0.146 | [5] 0.006 | [7] -0.148 | [8] -0.115 | [9] 0.025

AKR1C2 (UniProt P52895)
inactive: [1] 0.27 | [2] 0.087 | [3] 0.03 | [4] -0.139 | [5] -0.039 | [6] 0.002 | [7] -0.006 | [8] -0.001 | [10] -0.016
active: [9] 0.568

ATXN7L3 isoform 2 (UniProt Q14CW9)
Chain of UniProt Q14CW9 (Q14CW9 whole entry, looked up): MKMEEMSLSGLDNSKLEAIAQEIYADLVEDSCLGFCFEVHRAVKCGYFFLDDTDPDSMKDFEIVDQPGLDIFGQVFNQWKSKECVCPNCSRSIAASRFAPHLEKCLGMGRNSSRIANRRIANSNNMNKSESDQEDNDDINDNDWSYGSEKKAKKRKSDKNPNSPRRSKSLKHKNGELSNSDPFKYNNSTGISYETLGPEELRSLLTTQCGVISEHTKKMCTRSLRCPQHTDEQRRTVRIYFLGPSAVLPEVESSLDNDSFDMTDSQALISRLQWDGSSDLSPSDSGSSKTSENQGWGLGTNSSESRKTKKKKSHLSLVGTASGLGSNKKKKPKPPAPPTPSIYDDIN
inactive: [1] -0.042 | [3] -0.166 | [5] 0.036 | [8] -0.2

AP2M1 (UniProt C9JTK4)
inactive: [1] 0.03 | [3] -0.051 | [4] 0.027 | [7] -0.243 | [8] -0.016 | [9] -0.049

ARHGAP25 isoform 4 (UniProt P42331)
inactive: [1] -0.031 | [3] -0.031 | [4] 0.083 | [5] -0.103 | [6] 0.072 | [7] 0.134 | [8] 0.088 | [9] 0.127 | [10] -0.221

AASDH (UniProt Q4L235)
active: [2] -0.445
inactive: [3] 0.141 | [4] 0.028 | [5] -0.018 | [6] 0.149 | [7] 0.189 | [8] -0.044 | [9] -0.019 | [10] 0.004

ARL4A (UniProt P40617)
inactive: [8] 0.063

ACTR3B (UniProt Q9P1U1)
inactive: [2] -0.063 | [3] 0.261 | [5] 0.038 | [6] -0.047 | [7] -0.05 | [10] 0.048
